# Reference: PubChem BioAssay (NCATS)
# A number with no mark means an inactive call. Calls follow the shape of the dose curve; as a rule, active = well fitted inhibition curve with a large enough effect; inconclusive = small, poorly fitted or top-dose-only effect; inactive = flat fitted curve, though single readings scatter.
# Molecular target: DNA polymerase III PolC-type (Bacillus subtilis (strain 168)) (UniProt P13267)
# Assay: qHTS Validation Assay for the Inhibitors of DNA Replication in Gram-Positive Bacteria (AID 485295);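 also: reconstituted holoenzyme with PolC plus beta clamp SSB and primase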
# Settings: Gram-positive bacterial DNA replication assay; series mostly up to 57.1 µM; activity change, negative = inhibition: at the top concentration
# Procedure: B Subtilis DNA polymerase III holoenzyme complex was assayed for DNA production by fluorescent detection of the double-stranded DNA product with PicoGreen dye. The holoenzyme complex was reconstituted from the following purified protein components: DNA Polymerase III, beta subunit processivity factor, SSB single-stranded DNA binding protein, and Primase. Single-stranded, circular M13Gori was used as a substrate with dNTPs and NTPs also supplied to the substrate reagent. Compounds from the NCGC collection were incubated with the holoenzyme mixture for […] at room temperature to allow binding to occur, and then the reaction was started by the addition of substrate. After 30 min incubation at room temperature, PicoGreen solution containing EDTA was added to stop the reaction and to visualize the double-stranded DNA produced. Reaction progress was measured in a ViewLux CCD imager in fluorescence intensity mode by using 480 nm excitation and 540 nm emission filter set.
# 1. Thaw screening compounds.
# 2. Label assay plates. Prepare pipette tips, reagent reservoirs, buffers and controls.
# 1. Thaw Enzymes, DNA template, Nucleotides and PicoGreen dye concentrate. Thawed enzymes are stable on ice for ~1
# week. Other thawed components are stable indefinitely.
# 2. Prepare sufficient quantities of Enzyme, Substrate and PicoGreen Quench mixes (according to Table II). For the number of
# compound plates being screened.
# 3. Ensure that the tip wash station reservoirs have clean water and turn on recirculating chiller so that the chilled deck position
# 1. Load 2 uL of EDTA controls (250 mM, Background, 100 % inhibition) and 2 uL of DMSO controls (Negative control, 0%
# inhibition) in the screening plates (flat-bottomed black 384-well polypropylene, Greiner Bio-one).
# 2. Place Enzyme mix reservoir on the chiller position of the liquid handler deck. Make sure that chiller will maintain
# temperature of Enzyme mix at 4degC. Substrate mix and PicoGreen Quench can be stored at room temp.
# 3. Program liquid handling robotics to dispense 18 uL of Enzyme mix into assay plates. Wash tips.
# 4. Aspirate and dispense 2 uL of compound from compound plates, mix and Incubate at room temperature for 10 minutes.
# 5. Aspirate 5 ul of Substrate mix, dispense into assay plates and mix by pipetting. Wash tips.
# 6. Incubate at room temperature (21 +/- 1 deg C) for 20 minutes.
# 7. Quench reactions by addition of 25 uL PicoGreen Quench mix and mix by pipetting (using HTS robotics or bulk reagent
# dispenser such as a Multidrop or uFill). Keep plates in the dark or stacked until ready to read fluorescence.
# 8. Read fluorescence intensity of plates on plate reader using "Fluorescein (Ex 485 nm/ Em 535 nm, 0.1s)" setting.
# Chain of DNA polymerase III PolC-type (Bacillus subtilis (strain 168)) (P13267 whole entry, looked up): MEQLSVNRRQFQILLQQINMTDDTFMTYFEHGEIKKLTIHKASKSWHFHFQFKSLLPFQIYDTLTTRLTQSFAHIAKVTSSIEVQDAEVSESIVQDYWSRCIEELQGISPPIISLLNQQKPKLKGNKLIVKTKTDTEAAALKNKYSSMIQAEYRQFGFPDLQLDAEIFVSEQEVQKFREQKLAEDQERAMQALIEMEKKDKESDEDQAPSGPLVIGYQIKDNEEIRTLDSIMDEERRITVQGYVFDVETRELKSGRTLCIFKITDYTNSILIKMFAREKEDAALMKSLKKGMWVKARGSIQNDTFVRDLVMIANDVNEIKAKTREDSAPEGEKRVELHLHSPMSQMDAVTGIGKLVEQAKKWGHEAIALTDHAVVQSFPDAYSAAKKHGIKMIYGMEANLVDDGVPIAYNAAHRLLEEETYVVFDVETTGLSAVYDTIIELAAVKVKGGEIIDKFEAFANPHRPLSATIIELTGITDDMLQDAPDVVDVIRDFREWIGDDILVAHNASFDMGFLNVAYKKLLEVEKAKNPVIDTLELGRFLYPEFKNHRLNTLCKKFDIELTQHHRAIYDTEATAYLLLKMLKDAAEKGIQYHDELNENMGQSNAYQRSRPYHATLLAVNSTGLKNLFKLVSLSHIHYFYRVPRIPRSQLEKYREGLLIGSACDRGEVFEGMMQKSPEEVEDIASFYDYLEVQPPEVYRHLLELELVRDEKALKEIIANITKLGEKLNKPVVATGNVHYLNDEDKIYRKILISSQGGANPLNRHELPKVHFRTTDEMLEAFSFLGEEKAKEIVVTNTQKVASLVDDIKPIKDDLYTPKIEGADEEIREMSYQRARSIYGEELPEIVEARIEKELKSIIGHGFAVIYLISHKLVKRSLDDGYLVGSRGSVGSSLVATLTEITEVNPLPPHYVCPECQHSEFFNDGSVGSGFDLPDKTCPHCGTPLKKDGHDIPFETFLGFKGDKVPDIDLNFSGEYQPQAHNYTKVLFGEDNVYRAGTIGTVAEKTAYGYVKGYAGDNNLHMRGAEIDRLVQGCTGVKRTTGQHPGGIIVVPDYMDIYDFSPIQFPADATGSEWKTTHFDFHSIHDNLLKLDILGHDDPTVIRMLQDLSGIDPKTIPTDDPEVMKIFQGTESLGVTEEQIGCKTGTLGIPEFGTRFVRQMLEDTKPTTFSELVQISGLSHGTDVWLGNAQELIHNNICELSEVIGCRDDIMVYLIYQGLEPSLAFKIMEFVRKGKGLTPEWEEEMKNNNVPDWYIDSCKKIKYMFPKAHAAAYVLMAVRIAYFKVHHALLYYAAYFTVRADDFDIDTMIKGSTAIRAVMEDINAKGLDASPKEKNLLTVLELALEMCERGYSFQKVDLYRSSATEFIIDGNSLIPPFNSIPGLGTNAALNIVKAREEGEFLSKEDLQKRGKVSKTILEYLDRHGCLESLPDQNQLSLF
row,Compound,"activity change, negative = inhibition [%]"
1,CSc1ccccc1N1CCN(CCCCCC(=O)NC2CCCc3ccccc32)CC1 (stereo not given),5.17
2,NC(N)=NC(=O)c1nc(Cl)c(N2CCCCCC2)nc1N,3.2
3,COc1ccccc1N1CCN(CCCCNS(=O)(=O)c2cccc3c(N(C)C)cccc23)CC1,-5.21
4,CC1(C)CCC=[N+]1[O-],-4.22
5,NC[C@H]1O[C@@H](n2cnc3c(N)ncnc32)[C@H](O)[C@@H]1O,-3.92
6,O=C1NC(O)=NC1(c1ccccc1)c1ccccc1,-5.88
7,Oc1cc(O)cc(/C=C/c2ccc(O)c(O)c2)c1,-21.9
8,O=C(/C=C/c1ccc(O)cc1)c1ccc(O)cc1O,-3.85
9,CCCCCC(O)c1cccc(OCc2ccc3ccccc3n2)c1 (stereo not given),-15.4
10,O=C(O)[C@@H]1C[C@@H](C(=O)O)N1,-3.64
11,O=P(O)(O)C(Cl)(Cl)P(=O)(O)O,-3.26
12,NC(=O)C(=O)O,5.85
13,O=[N+]([O-])c1ccc2c(c1)S(=O)(=O)C=C2,-6.29
14,CC(N)C(=O)OC(C)(C)Cc1ccc(Cl)cc1 (stereo not given),2.72
15,Cc1cc(NC(=O)Nc2ccc3c(ccn3C)c2)sn1,1.27
16,COC(=O)c1c(C)[nH]c(C)c1C(=O)c1ccccc1Cc1ccccc1,-6.64
17,C[C@@H](NC(=O)/C(C#N)=C/c1ccc(O)c(O)c1)c1ccccc1,-7
18,c1cnc2c(c1)ccc1cccnc12,0.326
19,NO,-2.14
20,COc1cc(OC)c(/C=C2/C(=O)Nc3ccccc32)c(OC)c1,1.25

row,Compound,"activity change, negative = inhibition [%]"
1,CC(=O)/C=C1\C(=O)N(C)c2ccccc21,-9.4
2,N=C(N)SCCc1ccc(CCSC(=N)N)cc1,-2.86
3,Cc1ccc(O)c(N=Nc2ccccc2)n1,-6.04
4,O=C1O/C(=C/Br)CCC1c1cccc2ccccc12 (stereo not given),-7.54
5,CC(C)(C)c1ccc(S(=O)(=O)/C=C/C#N)cc1,-5.46
6,C=CC(C)=C[C@@]1(C)SC(=O)C(C)=C1O,2.98
7,CC12C(=O)OC(=O)C1(C)C1CCC2O1 (stereo not given),-10.7
8,NC(CCCP(=O)(O)O)C(=O)O (stereo not given),0.208
9,Cc1ccc(S(=O)(=O)/C=C/C#N)cc1,-1.33
10,CC(C)NCC(O)COc1cccc2ccccc12 (stereo not given),4.54
11,N=c1ccn2c(n1)O[C@H]1[C@H](O)[C@@H](CO)O[C@H]12,3.17
12,COc1cc(C(O)CO)ccc1OS(=O)(=O)O (stereo not given),-2.49
13,Oc1cc2c(cc1O)CN(C(=S)NCCc1ccc(Cl)cc1)CCC2,-6.68
14,Brc1c(Br)c(Br)c2n[nH]nc2c1Br,-24.3
15,CN1CC(=O)N/C1=N/C(=O)Nc1cccc(Cl)c1,3
16,COc1cccc(OC)c1OCCNCC1COc2ccccc2O1 (stereo not given),1.83
17,NCCSSCCN,2.94
18,CC(C)(C=O)Cc1cc(C(C)(C)C)c(O)c(C(C)(C)C)c1,-4.99
19,Nc1nc(Nc2ccccc2)nc2c1ncn2[C@@H]1O[C@H](CO)[C@@H](O)[C@H]1O,0.316
20,O=C(O)/C=C/C(O)c1ccc(Cl)cc1 (stereo not given),-1.01
